Assay results from PubChem BioAssay (Tox21).
Values joined by “and” are separate entries in the source; they are usually repeats but may differ in a detail not shown here. Equal entries are not always repeated. Inconclusive results are not listed. Some compounds were tested as several samples or in several runs, with calls that do not always agree. Active and inactive are the calls of the source. The call rests on the fitted dose curve; in most records, active means well fitted curve in the direction sought with a large enough effect in the repeat runs; inconclusive means weak or mixed curves; inactive means no such curve, though single readings can be large; an effect the other way counts as inactive or inconclusive.

What was measured:
[1] = A CellTox Green Cytotoxicity Assay to monitor cytotoxicity in HEK293 cells - 40 hour (AID 1224871); further: nearly all actives have a fitted effect of over 45% in size; further: potency means the concentration at half of the fitted maximal effect
Procedure, shortened: (§1)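 Dead-cell fluorescence measured kinetically: asymmetric cyanine dye, HEK293, 600 cells/well, 5 h settle, 23 nL cpd/DMSO, 37 C, reads 0–40 h every 8 h.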

[2] = qHTS RealTime-Glo MT Cell Viability Assay in HEK293 cells - 16 hour (AID 1224872); further: nearly all actives have a fitted effect of over 50% in size; further: potency means the concentration at half of the fitted maximal effect
Procedure, shortened: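 Nonlytic real-time viability readout: viable cells convert prosubstrate to NanoLuc substrate, giving luminescence proportional to live cell number. HEK293, 600 cells/well, compound added after 5 h, continuous culture at 37 C.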

[3] = qHTS RealTime-Glo MT Cell Viability Assay in HEK293 cells - 40 hour (AID 1224874); details: RealTime-Glo luminescence; max response: stronger effect = lower value; further: nearly all actives have a fitted effect of over 50% in size
Procedure, shortened: (§2)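 600 HEK293 cells per well, dispensed already mixed with RealTime-Glo MT reagents. Compound dosing came 5 h later. The same wells were read for luminescence at 0, 8, 16, 24, 32 and 40 h of exposure at 37 C.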

[4] = A CellTox Green Cytotoxicity Assay to monitor cytotoxicity in HEK293 cells - 24 hour (AID 1224875); further: series mostly up to about 77 µM; nearly all actives have a fitted effect of over 45% in size
Procedure, shortened: as §1

[5] = A CellTox Green Cytotoxicity Assay to monitor cytotoxicity in HepG2 cells - 16 hour (AID 1224876); further: nearly all actives have a fitted effect of over 45% in size
Procedure, shortened: (§3)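 First, HepG2 cells (600/well) mixed with reagent were plated; second, after 5 h at 37 C they received compounds via pintool; third, fluorescence was measured at 0 h through 40 h at 8 h intervals.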

[6] = qHTS RealTime-Glo MT Cell Viability Assay in HepG2 cells - 32 hour (AID 1224877); further: nearly all actives have a fitted effect of over 55% in size
Procedure, shortened: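 Luminescence read-out: viable HepG2 cells reduce a prosubstrate to a NanoLuc substrate, giving a signal proportional to live cell number. Reads taken at 0, 8, 16, 24, 32 and 40 h of compound exposure at 37 C.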

[7] = A CellTox Green Cytotoxicity Assay to monitor cytotoxicity in HepG2 cells - 40 hour (AID 1224879); further: nearly all actives have a fitted effect of over 40% in size
Procedure, shortened: as §3

[8] = qHTS RealTime-Glo MT Cell Viability Assay in HEK293 cells - 0 hour (AID 1224880); further: top concentration of the series differs between compounds; nearly all actives have a fitted effect of over 45% in size
Procedure, shortened: as §2

[9] = A CellTox Green Cytotoxicity Assay to monitor cytotoxicity in HepG2 cells - 24 hour (AID 1224878); further: nearly all actives have a fitted effect of over 45% in size
Procedure, shortened: as §3

[10] = qHTS RealTime-Glo MT Cell Viability Assay in HepG2 cells - 8 hour (AID 1224873); further: nearly all actives have a fitted effect of over 55% in size
Procedure, shortened: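 Real-time viability: cells seeded at 600 per well together with NanoLuc and cell-permeant prosubstrate, compounds added after 5 h incubation. Luminescence tracked at 0, 8, 16, 24, 32 and 40 h of exposure.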
On the % scale 0 is the no-effect control and ±100 the full control effect.

COCCOC(=O)c1ccccc1C(=O)OCCOC
inactive: Potency [1] | Potency [2] | max response [3] 0.573% and 0.131% | Potency [4] | outcome [5] | outcome [6] | Potency [7] | outcome [8]

c1ccc2c(c1)Cc1ccccc1-2
inactive: Potency [2] | max response [3] -9.32% and 10% | outcome [5] | outcome [6] | Potency [9] | Potency [7] | outcome [8]
active: Potency [1] 39.5 µM and 54.9 µM

O=C(O)c1ccc(S(=O)(=O)N(Cl)Cl)cc1
49.3 µM (active) and inactive: Potency [2]
inactive: Potency [1] | Potency [4] | outcome [5] | outcome [6] | Potency [7] | outcome [8]

COC(=O)c1cccnc1
inactive: Potency [1] | Potency [2] | max response [3] 0.779% and 5.01% | Potency [4] | outcome [5] | outcome [6] | Potency [9] | Potency [7] | outcome [8]

CCCCCCCO
inactive: Potency [1] | Potency [2] | max response [3] 10.9% and 3.74% | Potency [4] | outcome [5] | outcome [6] | Potency [9] | outcome [8]

O=C1CCCC1
inactive: Potency [1] | Potency [2] | Potency [4] | outcome [5] | outcome [6] | Potency [9] | outcome [8]

C[C@]12CCC(=O)C=C1CC[C@@H]1[C@@H]2[C@@H](O)C[C@@]2(C)[C@H]1CC[C@]2(O)C(=O)CO
inactive: Potency [1] | Potency [4] | outcome [5] | Potency [9] | Potency [7]

C[C@]12CC[C@@H]3c4ccc(O)cc4CC[C@H]3[C@@H]1C[C@@H](O)[C@@H]2O
inactive: Potency [1] | Potency [2] | Potency [4] | outcome [5] | outcome [6] | Potency [9] | outcome [8]

N[C@H](Cc1c[nH]c2ccccc12)C(=O)O
inactive: Potency [1] | Potency [2] | max response [3] 20.7% and 3.97% | Potency [4] | outcome [5] | outcome [6] | Potency [9] | outcome [8]

O=S(=O)(O)c1ccc(N=Nc2c(O)ccc3cc(S(=O)(=O)O)ccc23)cc1
inactive: Potency [1] | Potency [10] | max response [3] -20% | Potency [4] | outcome [5] | Potency [7] | outcome [8]

OCc1cccc(Oc2ccccc2)c1
inactive: Potency [1] | Potency [2] | Potency [4] | outcome [5] | outcome [6] | Potency [9] | Potency [7] | outcome [8]

CC(=O)OCc1ccco1
inactive: Potency [1] | Potency [2] | max response [3] 3.13% and 20% | Potency [4] | outcome [5] | outcome [6] | Potency [9] | outcome [8]

CSc1ccc(Cl)cc1
inactive: Potency [1] | Potency [2] | Potency [4] | outcome [5] | outcome [6] | Potency [9] | Potency [7] | outcome [8]
